Unmarked numbers belong to inactive results. Active and inactive are the calls of the source.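 Rule for the calls: active = inhibition above the hit cutoff set in the earlier primary screen (cut at about 27% in these data); inactive = the rest.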

Sequence of Protein phosphatase methylesterase 1 (Homo sapiens) (Q9Y570 whole entry, looked up): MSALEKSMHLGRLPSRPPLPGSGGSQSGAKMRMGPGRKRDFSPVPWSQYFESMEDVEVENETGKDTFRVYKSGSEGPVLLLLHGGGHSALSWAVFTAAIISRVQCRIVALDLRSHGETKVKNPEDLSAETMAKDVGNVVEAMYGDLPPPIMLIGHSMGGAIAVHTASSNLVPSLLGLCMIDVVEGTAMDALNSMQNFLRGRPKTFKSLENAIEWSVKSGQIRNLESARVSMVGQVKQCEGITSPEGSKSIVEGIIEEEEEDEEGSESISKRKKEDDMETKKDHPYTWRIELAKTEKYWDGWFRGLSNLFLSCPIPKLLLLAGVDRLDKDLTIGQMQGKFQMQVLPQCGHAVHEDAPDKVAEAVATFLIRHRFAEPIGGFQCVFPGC

The test concerns the target Protein phosphatase methylesterase 1 (Homo sapiens) (UniProt Q9Y570). Put plainly: PME-1 inhibitor activity retest, confirmation, biochemical, fluorescence polarization, FP-Rh probe, triplicate (AID 2171).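 Note: 0% = enzyme with DMSO and 100% = wells lacking PME-1.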 Conditions: recombinant PME-1, FP-Rh probe fluorescence polarization; at 5.9 µM; stronger effect = higher value.
As to `CC(=O)N1CCN(c2ccc(NC(=S)NC(=O)COc3ccc(C(C)(C)C)cc3)cc2)CC1`, the inhibition was 26.1%.

As for `O=C(Nc1cccc(-c2csc(Nc3ccc(Cl)cc3)n2)c1)c1cc([N+](=O)[O-])cc(C(F)(F)F)c1`, the inhibition is -16.1%. In the case of `S=C(NCc1ccccc1)NCc1cccc(CNC(=S)NCc2ccccc2)c1` it was 3.07%; in that of `O=C(Nc1ccc2[nH]c(=S)sc2c1)Nc1ccccc1F`, 67.4% (active). In the case of `CCOC(=O)Cc1csc(NC(=O)c2sc3nc4cc(C)ccc4cc3c2N)n1` it was 20.8%. In the case of `C=CCn1c(O)c(N=Nc2ccccc2O)c2ccccc21` it was 29.2% (active); in that of `COc1ccc2oc(=O)c(-c3csc(Nc4cccc(O)c4)n3)cc2c1`, 9.36%.

In the case of `CCOC(=O)N1CC=C2C(C#N)=C(N)C(C#N)(C#N)[C@H](c3ccc(OC(C)C)c(OCC)c3)[C@H]2C1`, the inhibition is 41.6% (active). In the case of `CC(C)(C)c1cc(C(=O)N/N=C/c2ccc(-c3ccccc3[N+](=O)[O-])o2)n[nH]1` it was 1.81%. In the case of `Nc1[nH]n(-c2ccccc2)c(=O)c1N=Nc1ccc2ncsc2c1` it was 31.1% (active); in that of `C/C(=C\c1ccc2c(c1)OCO2)C1Nc2cccc3cccc(c23)N1`, 28.5% (active).

With `COC(=O)c1ccc(C2Nc3cccc4cccc(c34)N2)cc1`, the inhibition is 51.9% (active). With `CCCN(CCC)CCCNC(=O)c1cn(CC)c2ccc(S(=O)(=O)N(C)C3CCCCC3)cc2c1=O` the figure was 50.9% (active); with `CC(C)c1ccc2[nH]c(O)c(N=NC(=O)c3ccc(CSc4nncn4C)cc3)c2c1`, 104% (active); with `Oc1ccc(/C=C/c2ccc3cccc(O)c3n2)cc1Br`, 23.9%. For the molecule `Nc1n[nH]c(C2CC2)c1N=Nc1ccc(Cl)c(Cl)c1`, the inhibition is 20.6%. With `CCOc1cc(-c2cc(-c3ccc(N)cc3)nc(N)c2C#N)ccc1O` the figure was 41.5% (active). With `O=C(CNc1cccc2ccccc12)N/N=C/C(Br)=C/c1ccccc1` the figure was -1.47%; with `CCCCN(CC)CCCNC(=O)c1cn(CC)c2ccc(S(=O)(=O)N3CCc4ccccc4C3)cc2c1=O`, 59.1% (active); with `S=C(Nc1ccc(N2CCOCC2)cc1)Nc1ccc2nc(-c3ccco3)c(-c3ccco3)nc2c1`, 24.7%. With `CCOC(=O)Cc1csc(NC(=O)c2sc3nc4ccc(C)cc4cc3c2N)n1` the figure was 21%; with `O=c1c2ccccc2nc(/C=C/c2c[nH]c3ccccc23)n1CCO`, 58.5% (active). On to `O=C(O)c1ccc(N/N=C/c2ccc(-c3ccc(Cl)cc3Cl)o2)cc1`, for which the inhibition is 85.9% (active). In the case of `COc1cc2nc(Nc3ccc(C)c(Cl)c3)nc(N)c2cc1OC` it was 49.4% (active). With `Cn1c(=O)c(NCCO)c2c3c(cccc31)C(=O)c1ccccc1-2` the figure was 134% (active); with `C=CCCC(=O)Nc1nc(C)c(-c2csc(Nc3ccc(Cl)cc3)n2)s1`, 48.2% (active); with `CCOc1ccc2nc(SCC(=O)Nc3ccc4c(c3)OCCO4)[nH]c2c1`, 25.3%. With `CC(C)N=c1cc2n(-c3ccc(Cl)cc3)c3ccccc3nc-2cc1Nc1ccc(Cl)cc1` the figure was 17.7%. `CCC(=O)Oc1ccc(C/C(=N\O)c2ccc(O)cc2O)o1`: the inhibition was 43% (active). `O=C(N/N=C/c1ccc(O)cc1)c1cccc(N/N=C/c2ccc(O)cc2)c1`: the inhibition is 18.8%.

As for `Cc1[nH]c2ccccc2c1/C=C/c1nc2ccccc2c(=O)n1CCO`, the inhibition was 68.3% (active). In the case of `CCC(=O)NC(c1cccs1)c1cc([N+](=O)[O-])c2cccnc2c1O` (stereo not given) it was 25.9%; in that of `CCCCN(CCCC)CCNC(=O)c1cn(CC)c2ccc(S(=O)(=O)N3CCc4ccccc4C3)cc2c1=O`, 48.8% (active); in that of `CCCn1nc([N+](=O)[O-])c(C(C#N)c2nc3ccccc3o2)c(Cl)c1=O` (stereo not given), 36.5% (active). Consider `Cc1nn(-c2ccccc2)c(Cl)c1/C=N/Nc1ccc(S(=O)(=O)Nc2ccccc2C(=O)O)cc1[N+](=O)[O-]`, for which the inhibition was 22.1%. In the case of `CCN(CC(=O)Nc1c(C(=O)OC)[nH]c2ccc(Cl)cc12)c1ccc2c(c1)OCO2` it was 6.28%. In the case of `CCN(CC)c1ccc(-c2nn3c(-c4ccccc4OC)nnc3s2)cc1` it was 22.1%; in that of `N#CCC(=O)c1ccccc1Oc1ccc(Cl)cc1`, 13.4%; in that of `CCOc1cc(/C=C/c2ccc3cccc([N+](=O)[O-])c3n2)cc(Cl)c1O`, -9.78%. As for `O=C1CC(N(O)c2ccccc2)C(=O)N1c1cc(Cl)cc(Cl)c1` (stereo not given), the inhibition is 5.35%.

For orientation: inhibition means the drop in the measured response relative to a control, in per cent.

The record behind these values is PubChem BioAssay.
